Assay in all cases: NCI-60 one-dose screen, 48 h (100 = growth as untreated, 0 = no growth, -100 = all killed)
One experiment has as its system HCT-15 colon. The settings on record: 10 µM unless noted.
The next experiment has as its system HT29 colon. Conditions: 10 µM unless noted.
In the next experiment the test system is SNB-75 CNS. The settings on record: 10 µM unless noted.
Another experiment relates to SNB-19 CNS. The settings on record: 10 µM unless noted.
In another experiment the test system is U251 CNS. Conditions: 10 µM unless noted.
The test system of a further experiment is PC-3 prostate. Conditions: 10 µM unless noted.
Another experiment relates to SK-MEL-5 melanoma. The settings on record: 10 µM unless noted.
In another experiment the test system is UACC-62 melanoma. Conditions: 10 µM unless noted.
The test system of another experiment is LOX IMVI melanoma. Conditions: 10 µM unless noted.
For another experiment, the system named is SK-MEL-28 melanoma. The settings on record: 10 µM unless noted.
Another experiment relates to SK-MEL-2 melanoma. Conditions: 10 µM unless noted.
The subject of a further experiment is EKVX NSCLC. Conditions: 10 µM unless noted.
For another experiment, the system named is SN12C renal. Conditions: 10 µM unless noted.
A further experiment has as its system UO-31 renal. The settings on record: 10 µM unless noted.
In the next experiment the test system is TK-10 renal. Conditions: 10 µM unless noted.
A further experiment has as its system ACHN renal. Conditions: 10 µM unless noted.
The test system of a further experiment is CAKI-1 renal. The settings on record: 10 µM.
For a further experiment, the system named is MOLT-4 leukemia. The settings on record: 10 µM unless noted.
Another experiment concerns A498 renal. Conditions: 10 µM unless noted.
In the next experiment the test system is CCRF-CEM leukemia. Conditions: 10 µM unless noted.

Compounds without any hit were thinned out: in the full panel of roughly 83,000, 20% have a hit.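 Cell lines were cultured in 96-well plates, exposed to a single compound concentration, and assessed for percent growth 48 hours later.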 Unmarked numbers belong to inactive results. Active and inactive are the calls of the source. The calls were made as follows: active = growth percent below 10; inactive = the rest.

Regarding `O=C(COc1ccc(C2SCC(=O)N2c2ccccc2)cc1)c1ccccc1` (stereo unspecified), the growth was 97.2% with HCT-15 colon; 105% in the experiment with HT29 colon; 87.5% in the experiment with SNB-75 CNS; 99.4% with SNB-19 CNS; 95.8% in the experiment on U251 CNS; 80.5% in the experiment with PC-3 prostate. The growth was 94.4% in the experiment with SK-MEL-5 melanoma; 68.6% with UACC-62 melanoma; 93.3% in the experiment on LOX IMVI melanoma; 105% with SK-MEL-28 melanoma; 103% with SK-MEL-2 melanoma; 81.2% in the experiment with EKVX NSCLC. Moreover, the growth is 92.3% in the experiment with SN12C renal; 78.5% with UO-31 renal; 124% with TK-10 renal; 92.5% with ACHN renal; 79.2% in the experiment on CAKI-1 renal; 88.8% with MOLT-4 leukemia.

For the compound `CCC(C)[C@H]1OC(=O)[C@H](C(C)C)N(C)C(=O)[C@@H](C(C)C)OC(=O)[C@H](C(C)C)N(C)C(=O)[C@@H](C(C)CC)OC(=O)[C@H](C(C)C)N(C)C1=O` (stereo partly specified), the growth was 11.4% in the experiment with HCT-15 colon; 6.93% (active) with HT29 colon; -2.11% (active) in the experiment with SNB-75 CNS; 18.1% in the experiment with SNB-19 CNS; 12.5% in the experiment on U251 CNS; 12.1% in the experiment with PC-3 prostate. The growth was -31.5% (active) in the experiment on SK-MEL-5 melanoma; 6.11% (active) in the experiment with UACC-62 melanoma; 7.89% (active) in the experiment with LOX IMVI melanoma; 32.2% in the experiment on SK-MEL-28 melanoma; -14.6% (active) in the experiment with SK-MEL-2 melanoma; 20.5% with EKVX NSCLC. For the same compound, the growth is 4.12% (active) with SN12C renal; -13.6% (active) with UO-31 renal; -8.95% (active) with TK-10 renal; 7.98% (active) in the experiment on ACHN renal; -2.54% (active) in the experiment on A498 renal; 9.05% (active) with CCRF-CEM leukemia. Besides, the growth with MOLT-4 leukemia was -24.2% (active).

As to `CCOC(=O)C1=C(C)Nc2nc3ccccc3n2C1c1cccc(Br)c1` (stereo unspecified), the growth is 48.5% with HCT-15 colon; 49.3% with HT29 colon; 53.9% in the experiment on SNB-75 CNS; 77.2% in the experiment with SNB-19 CNS; 88.8% in the experiment on U251 CNS; 84.1% with PC-3 prostate. Further, the growth was 80.4% with SK-MEL-5 melanoma; 60.3% in the experiment on UACC-62 melanoma; 82.3% with LOX IMVI melanoma; 84.9% in the experiment with SK-MEL-28 melanoma; 89.9% in the experiment with SK-MEL-2 melanoma; 80.2% in the experiment with EKVX NSCLC. The growth is 95.1% in the experiment with SN12C renal; 73.7% in the experiment on UO-31 renal; 113% in the experiment on TK-10 renal; 88.9% in the experiment on ACHN renal; 54.5% in the experiment with CAKI-1 renal; 69.3% with MOLT-4 leukemia.

As to `O=C(COc1ccc(C2SCC(=O)N2c2ccc(F)cc2)cc1)c1ccccc1` (stereo unspecified), the growth in the experiment on HCT-15 colon is 95.7%; with HT29 colon it was 109%; in the experiment with SNB-75 CNS it was 83.1%; with SNB-19 CNS, 91.5%; with U251 CNS it was 101%; in the experiment with PC-3 prostate, 79.2%. Further, the growth is 97.7% with SK-MEL-5 melanoma; 61.4% with UACC-62 melanoma; 87.6% in the experiment with LOX IMVI melanoma; 102% in the experiment with SK-MEL-28 melanoma; 99.8% with SK-MEL-2 melanoma; 86.9% with EKVX NSCLC. Besides, the growth in the experiment with SN12C renal was 97.1%; in the experiment on UO-31 renal, 78.6%; in the experiment with TK-10 renal, 131%; with ACHN renal it was 95.6%; in the experiment on CAKI-1 renal it was 66%; with CCRF-CEM leukemia it was 95.8%. The growth with MOLT-4 leukemia was 92.5%.

Turning to `CCCCCCCCCC[C@@H](C)[C@@H]1CC(=O)N[C@H]([C@@H](C)O)C(=O)N[C@@H](C)C(=O)N[C@H](C)C(=O)N[C@@H](CCC(N)=O)C(=O)N[C@H](Cc2ccc(O)cc2)C(=O)N[C@@H](C(C)CC)C(=O)O1` (stereo partly specified), the growth is 101% in the experiment with HCT-15 colon; 68.3% in the experiment with HT29 colon; 52.5% in the experiment on SNB-75 CNS; 51.9% in the experiment on SNB-19 CNS; 51.6% in the experiment with U251 CNS; 39% in the experiment on PC-3 prostate. Further, the growth in the experiment with SK-MEL-5 melanoma was 48.1%; in the experiment on UACC-62 melanoma, 92.4%; in the experiment with LOX IMVI melanoma, 71.2%; in the experiment on SK-MEL-28 melanoma it was 82.5%; with SK-MEL-2 melanoma, 65.5%; in the experiment with EKVX NSCLC, 66.6%. Besides, the growth was 66.5% with SN12C renal; 79.6% with UO-31 renal; 47.9% with TK-10 renal; 98.3% in the experiment on ACHN renal; 64.3% with A498 renal; 63.2% with CCRF-CEM leukemia. Further, the growth in the experiment on MOLT-4 leukemia was 41.1%.

Turning to `CC(=O)NC(C)(C)C(=O)N1CCC[C@H]1C(=O)NC(C)(C)C(=O)N[C@@H](C)C(=O)NC(C)(C)C(=O)NC(C)(C)C(=O)N[C@@H](CCC(N)=O)C(=O)NC(C)(C)C(=O)N[C@H](C(=O)NC(C)(C)C(=O)NCC(=O)N[C@@H](CC(C)C)C(=O)NC(C)(C)C(=O)N1CCC[C@H]1C(=O)N[C@H](C(=O)NC(C)(C)C(=O)NC(C)(C)C(=O)N[C@@H](CCC(N)=O)C(=O)N[C@@H](CCC(N)=O)C(=O)N[C@H](CO)Cc1ccccc1)C(C)C)C(C)C`, the growth with HCT-15 colon was 98.8% [4.25 µM]; with HT29 colon, 27.4% [4.25 µM]; with SNB-75 CNS, 18.6% [4.25 µM]; in the experiment with SNB-19 CNS, 19.1% [4.25 µM]; with U251 CNS, 21.8% [4.25 µM]; in the experiment with PC-3 prostate, 14.9% [4.25 µM]. The growth in the experiment with SK-MEL-5 melanoma was -45.7% [4.25 µM] (active); in the experiment on UACC-62 melanoma, 35% [4.25 µM]; in the experiment on LOX IMVI melanoma it was 18.6% [4.25 µM]; in the experiment with SK-MEL-28 melanoma it was 32.1% [4.25 µM]; with SK-MEL-2 melanoma, 0.326% [4.25 µM] (active); in the experiment with EKVX NSCLC, 65% [4.25 µM]. In addition, the growth in the experiment with SN12C renal was 13.4% [4.25 µM]; with UO-31 renal, 97.7% [4.25 µM]; with TK-10 renal it was 59.2% [4.25 µM]; with ACHN renal, 96.3% [4.25 µM]; in the experiment with A498 renal, 25% [4.25 µM]; in the experiment on CCRF-CEM leukemia, 36.3% [4.25 µM]. Further, the growth with MOLT-4 leukemia was 35.6% [4.25 µM].

As to `C#CCOc1ccc(C(Nc2cc(Cl)ccc2Cl)c2nnnn2C2CCCCC2)cc1` (stereo unspecified), the growth in the experiment with HCT-15 colon was 86.4%; in the experiment with HT29 colon, 92.7%; with SNB-75 CNS, 95.1%; in the experiment on SNB-19 CNS, 86%; in the experiment with U251 CNS it was 82.7%; in the experiment on PC-3 prostate it was 76.9%. The growth is 95.4% in the experiment with SK-MEL-5 melanoma; 66.7% in the experiment on UACC-62 melanoma; 97.7% in the experiment with LOX IMVI melanoma; 107% with SK-MEL-28 melanoma; 95% in the experiment on SK-MEL-2 melanoma; -8.05% (active) with EKVX NSCLC. Besides, the growth is 91.4% with SN12C renal; 62.5% with UO-31 renal; 90.8% in the experiment on TK-10 renal; 92% with ACHN renal; 44.4% in the experiment on CAKI-1 renal; 85.8% in the experiment with CCRF-CEM leukemia. The growth in the experiment on MOLT-4 leukemia was 68.1%.
